The full ranking holds about 33,000 sequences; the median of “e-score” is about -0.053, and the highest 2% start at about 0.38. This excerpt belongs to a sample that is enriched for the highest values.

Drawing on paper PMC10668032, “Altered binding affinity of SIX1-Q177R correlates with enhanced WNT5A and WNT pathway effector expression in Wilms tumor”, this text covers binding signal for 86 sequences.

In the experiment the target is T1, SIX1 homeodomain (reference allele) (human, UniProt Q15475 108-198).
T1 sequence: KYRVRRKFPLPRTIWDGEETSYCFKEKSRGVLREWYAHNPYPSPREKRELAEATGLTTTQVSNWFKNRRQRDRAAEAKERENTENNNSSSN
Kind of experiment: universal protein binding microarray; Universal all-10-mer PBM (8x60K, AMADID 030236), 300 nM GST-tagged protein, Alexa Fluor 488 anti-GST; buffer, salt, pH and temperature not stated (as in Berger); high values mean tight binding. Conditions: protein: ivt; tags: N-terminal GST; dsDNA, one strand shown. In outline: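 GST-tagged homeodomains were made by in vitro transcription/translation and quantified by anti-GST western blot against a recombinant GST standard curve. They were applied in duplicate at 300 nM final concentration to universal 'all 10-mer' protein binding microarrays (8×60K format). Binding was quantified as 8-mer E-scores with the Universal PBM Analysis Suite.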
As to ACCCGAGA, the binding signal came out at 0.213 ± 0.00331 E-score.
Consider ATATAGTA, for which the binding signal amounted to 0.304 ± 0.0257 E-score.
Take GATCGTAC: the binding signal turned out to be 0.274 ± 0.0438 E-score.
ATACCTCC: the binding signal amounted to 0.403 ± 0.0208 E-score.
The figure for GGATAGCC is 0.3501 ± 0.00233 E-score.
For CCAGTATC, the binding signal was found to be 0.407 ± 0.0315 E-score.
The figure for TAGATACA is 0.25 ± 0.019 E-score; for ATCACCGG it is 0.291 ± 0.0263 E-score; for AGTAGATC it is 0.321 ± 0.0238 E-score.
For CTATCGTA, the binding signal stood at 0.266 ± 0.0154 E-score.
Consider GATCGGAC, for which the binding signal was found to be 0.248 ± 0.0437 E-score.
AAGGGTAT: the binding signal worked out at 0.41 ± 0.0209 E-score.
For the sequence CCGATGCG, the binding signal is 0.215 ± 0.071 E-score.
As for AGATGAGA, the binding signal stood at 0.224 ± 0.0832 E-score.
Turning to CTATCGCC, the binding signal was 0.179 ± 0.0265 E-score.
Then CCTATCCG, with 0.316 ± 0.0172 E-score; and TCACATGA, with 0.166 ± 0.0132 E-score; and ACACCTCA, with 0.24 ± 0.0368 E-score.
Turning to GTATCCGA, the binding signal was 0.426 ± 0.0105 E-score.
As to GTGTATTA, the binding signal worked out at 0.271 ± 0.032 E-score.
ATCGCTCG: the binding signal is 0.199 ± 0.0182 E-score.
With CTATCGGA, the binding signal was found to be 0.289 ± 0.00216 E-score.
GAAGATCC: the binding signal was found to be 0.297 ± 0.0273 E-score.
In the case of ACTAGGAT, the binding signal was determined as 0.187 ± 0.0427 E-score.
Consider ATCGTACC, for which the binding signal turned out to be 0.217 ± 0.0516 E-score.
The figure for CAACGATC is 0.277 ± 0.0168 E-score; for GTGTATGA it is 0.17 ± 0.0805 E-score.
ATAGGAGA: the binding signal was found to be 0.185 ± 0.0295 E-score.
CATGATAG: the binding signal was 0.274 ± 0.0672 E-score.
The figure for GATAGTAA is 0.221 ± 0.00274 E-score.
For the sequence ATGATATG, the binding signal amounted to 0.472 ± 0.0175 E-score.
On to ACCCCCTA, for which the binding signal turned out to be 0.258 ± 0.0368 E-score.
Turning to AACTATCC, the binding signal turned out to be 0.281 ± 0.0413 E-score.
On to ATCACGCA, for which the binding signal came out at 0.203 ± 0.00725 E-score.
As to CGATCCGA, the binding signal stood at 0.396 ± 0.0357 E-score.
As for AGATCCCC, the binding signal stood at 0.384 ± 0.0161 E-score.
As to ATACTGGG, the binding signal stood at 0.225 ± 0.0379 E-score.
Turning to ATATCAGG, the binding signal amounted to 0.403 ± 0.0398 E-score.
GACGGATA: the binding signal was found to be 0.35 ± 0.0364 E-score.
The figure for TCCCCTCA is 0.175 ± 0.0645 E-score; for AACACCCG it is 0.304 ± 0.00694 E-score; for CGGATTAC it is 0.299 ± 0.00435 E-score.
In the case of ACACCCCC, the binding signal amounted to 0.3856 ± 0.00209 E-score.
As for AAAGGTAT, the binding signal turned out to be 0.337 ± 0.087 E-score.
Then AGCCCCTA, with 0.153 ± 0.0497 E-score; and CGATCACG, with 0.251 ± 0.0416 E-score; and AGTTATCG, with 0.19 ± 0.0243 E-score.
For the sequence ATGATCGC, the binding signal is 0.265 ± 0.0383 E-score.
The figure for ATCCATAC is 0.31 ± 0.0347 E-score.
As for GGATATGA, the binding signal is 0.356 ± 0.0113 E-score.
With CTCAATAC, the binding signal amounted to 0.259 ± 0.0252 E-score.
As for CTCATACC, the binding signal was found to be 0.171 ± 0.00583 E-score.
Consider TATCATAA, for which the binding signal amounted to 0.381 ± 0.0345 E-score.
With AATATCAG, the binding signal came out at 0.225 ± 0.129 E-score.
As to AGATAGGG, the binding signal stood at 0.263 ± 0.0607 E-score.
Regarding ATACACAA, the binding signal came to 0.232 ± 0.0214 E-score.
With ATCATACG, the binding signal was 0.269 ± 0.0223 E-score.
On to GGATCGTA, for which the binding signal amounted to 0.383 ± 0.00451 E-score.
Then ATCTCCTG, with 0.298 ± 0.00608 E-score.
Turning to CGGGTCTC, the binding signal came to 0.187 ± 0.0479 E-score.
For the sequence ATATACGC, the binding signal came out at 0.244 ± 0.0546 E-score.
For GGATGACC, the binding signal stood at 0.205 ± 0.0281 E-score.
Turning to CGGACACC, the binding signal amounted to 0.3658 ± 0.00136 E-score.
Regarding AAATATCA, the binding signal turned out to be 0.224 ± 0.158 E-score.
CGGATCAC: the binding signal is 0.463 ± 0.00697 E-score.
In the case of GAACGATC, the binding signal turned out to be 0.236 ± 0.00301 E-score.
Consider CTATCAGA, for which the binding signal is 0.271 ± 0.0216 E-score.
Turning to AGCGGATA, the binding signal turned out to be 0.364 ± 0.0328 E-score.
For CATATACG, the binding signal amounted to 0.24 ± 0.0369 E-score.
Then TAATCTCA, with 0.186 ± 0.0184 E-score.
For the sequence ATCGGGTA, the binding signal turned out to be 0.337 ± 0.0486 E-score.
As to CGATCATA, the binding signal stood at 0.276 ± 0.0116 E-score.
Consider CGGATCGC, for which the binding signal came out at 0.395 ± 0.05 E-score.
Then GTATCTGA, with 0.355 ± 0.00568 E-score.
Consider TATCCGGA, for which the binding signal was found to be 0.3912 ± 0.000898 E-score.
Then ACGTATAT, with 0.271 ± 0.065 E-score.
The figure for ATACGGGG is 0.335 ± 0.018 E-score.
As for TATCGCCA, the binding signal stood at 0.36392 ± 0.000113 E-score.
Take CACTATCC: the binding signal worked out at 0.295 ± 0.013 E-score.
Turning to CGATACAA, the binding signal stood at 0.288 ± 0.0425 E-score.
For CATCTATC, the binding signal came out at 0.211 ± 0.0124 E-score.
Take CCATATCA: the binding signal is 0.472 ± 0.0124 E-score.
Regarding CGTATAGA, the binding signal was 0.28 ± 0.00298 E-score.
In the case of AATATTAA, the binding signal came out at 0.187 ± 0.0103 E-score.
Regarding GAGAGATC, the binding signal is 0.286 ± 0.00645 E-score.
Then ATAACCCC, with 0.251 ± 0.0341 E-score.
